We go through 15 compounds from PubChem BioAssay AID1645875 (National Center for Advancing Translational Sciences (NCATS), 2021).

“And” between values parts separate entries of the source, which are not always exact repeats. Identical values can stand only once. Records with an inconclusive call do not appear. Values without a mark were called inactive. The source made the active and inactive calls. Calls follow the shape of the dose curve; as a rule, active = well fitted inhibition curve with a large enough effect; inconclusive = small, poorly fitted or top-dose-only effect; inactive = no such curve, though single readings can be large or run the other way.

Sequence of N-terminal Xaa-Pro-Lys N-methyltransferase 1 (Homo sapiens) (Q9BV86 whole entry, looked up): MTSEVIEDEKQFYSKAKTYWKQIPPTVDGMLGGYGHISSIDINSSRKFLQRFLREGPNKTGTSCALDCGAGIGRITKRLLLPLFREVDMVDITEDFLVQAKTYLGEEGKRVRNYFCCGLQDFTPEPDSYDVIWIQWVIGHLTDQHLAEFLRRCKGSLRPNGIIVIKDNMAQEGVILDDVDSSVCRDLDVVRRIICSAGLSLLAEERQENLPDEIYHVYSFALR

In this test the target is N-terminal Xaa-Pro-Lys N-methyltransferase 1 (Homo sapiens) (UniProt Q9BV86). The test is described as follows: Orthogonal qHTS for Inhibitors of N-terminal methyltransferase 1 (NTMT1): ThioGlo Assay. To be noted: NTMT1 SAHH-coupled ThioGlo fluorescence, 30 min; series mostly up to 84.5 µM; activity, negative = inhibition: at the top concentration. Summed up:
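125 nM NTMT1 pre-incubated 1 min at room temperature with titrated compounds, then 100 uM SAM, 10 uM SAHH and 15 uM ThioGlo3 (final) added. Fluorescence (ex 340/em 450 nm) read before and after 30 min in the dark, normalized to the initial background.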
A general note: qHTS replaces the single test concentration by a dilution series.
Consider `Cc1cc2c(c(=O)[nH]1)OC(C(O)CC(C)C)O2` (stereo not given), for which the Potency is 19.7 µM (active).
Take `Cc1ccnc(NC(=S)N2CCN(c3cc(C(F)(F)F)cc(C(F)(F)F)c3)CC2)c1`: the Potency is 4.35 µM (active).
As to `CNC(=O)c1ccccc1Nc1cc(Nc2ccc(N3CCOCC3)cc2OC)ncc1C(F)(F)F`, the Potency was 8.79 µM (active).
The same measure, in the same setting: with `OCCn1cc(-c2cnc3nnn(Cc4ccc5ncccc5c4)c3n2)cn1` the figure was 17.5 µM (active); with `COc1c(C)c(C(=O)c2ccc(N)c(C(=O)O)c2)n2ccccc12`, 1.97 µM (active) and 1.75 µM (active).
`COc1cc2c(NC3CCN(C4CCCCC4)CC3)nc(N3CCCN(C)CC3)nc2cc1OCCOCCN(C)C`: the Potency was 43.5 µM (active).
Turning to `COc1cc(N2CCN(C(C)=O)CC2)ccc1Nc1ncc(Cl)c(Nc2ccc(N3CCN(C(C)=O)CC3)cc2OC)n1`, the Potency was 22.1 µM (active).
`COc1cc2c(NC3CCN(C(C)C)CC3)nc(N3CCCN(CC4CCCCC4)CC3)nc2cc1OCCCN1CCCC1`: the Potency is 12.3 µM (active).
Consider `c1cc(CN2CCCCC2)cc(OCCCNc2nc3ccccc3s2)c1`, for which the “activity, negative = inhibition” value is -14.1%.
Regarding `CCNC(=O)c1noc(-c2cc(C(C)C)c(O)cc2O)c1-c1ccc(CN2CCOCC2)cc1`, the “activity, negative = inhibition” value was -4.32%.
Turning to `NCC(O)C1CCCCCCC1` (stereo not given), the “activity, negative = inhibition” value was 4.12%.
For the compound `CC/C(=C(\c1ccccc1)c1ccc(OCCN(C)C)cc1)c1ccccc1`, the “activity, negative = inhibition” value is -30.2% [at 170 µM].
`NC(=O)c1cccc(-c2cc(OC(=O)NC3CCCCC3)ccc2O)c1`: the “activity, negative = inhibition” value was -7.27% [at 114 µM].
With `CC(C)c1cc(CNc2nc(Nc3cc(C4CC4)[nH]n3)cc(N3CCN(C)CC3)n2)on1`, the Potency was 7.84 µM (active).
Still for that read-out and setting: with `Fc1cc(-c2cccc3ncc(-c4cnn(C5CCNCC5)c4)nc23)cc(F)c1CN1CCOCC1` the figure was 34.5 µM (active).
